Source: PubChem BioAssay (National Center for Advancing Translational Sciences (NCATS))
Compounds with a hit are over-represented: about 9.9% of the library has one in this group of screens.
KB-V1 MDR tox: kills drug-selected multidrug resistant KB-V1 cells; KB-V1 MDR cells viability, CellTiter-Glo, 72 h; Potency, µM (doses to about 46.1 µM), actives largely listed as cytotoxic; 400,000 compounds, 3.4% hits; also: potency is read from the fitted curve at half-maximal effect; % is scaled to controls: 0 for no effect and ±100 for the full control effect; nearly all actives have a fitted effect of over 60% in size
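KB-V1 MDR subline cells in DMEM (phenol-red free, 10% FBS) exposed to compounds in qHTS concentration series for 72 h at 37 degrees C. Viability read by CellTiter-Glo luminescence; concentration-effect curves fitted after normalization and correction.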
SW480 rereplic: inducers of DNA re-replication in SW480 colon cancer cells; Potency, µM (series often up to 46.1 µM), inactives show at the top dose re-replication activation, most hits filed as activators; AID 624297; SW480 DNA re-replication, Hoechst DNA content imaging, 48 h; 340,000 compounds, 1.8% hits; also: potency is read from the fitted curve at half-maximal effect; % of control where 0% means no effect; nearly all actives have a fitted effect of over 55% in size
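Image-based DNA-content assay: after two days of treatment, nuclei were labelled with the DNA dye Hoechst and imaged, and hits were compounds raising the count of nuclei showing high fluorescence intensity.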
IL-1B inflam inh: blocks inflammasome-driven IL-1 beta release. activity change, % at 57.5 µM. THP-1 LPS/ATP IL-1B secretion, AlphaLISA, 16 h; stronger effect = lower value. 360,000 compounds, 4.7% hits. AID 743279; in the data active = activity change below about -50%; inconclusive = mostly about -30% to -49%; also: % is scaled to controls: 0 for no effect and ±100 for the full control effect
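Secreted IL-1B measured by AlphaLISA bead assay after 16 h compound exposure of THP-1 cells; compounds (final up to 57.5 uM) added 1 h before LPS (250 ng/mL) and ATP (1.25 mM) stimulation; lower signal means less secretion.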
MCF10A rereplic: DNA re-replication induction in MCF 10a cells | MCF 10A DNA re-replication, Hoechst nuclear intensity, 48 h | Potency, µM (top dose mostly 46.1 µM), for inactives: top-dose activity, positive = re-replication, actives largely listed as activators | 350,000 compounds, 2.9% hits; also: potency is read from the fitted curve at half-maximal effect; % of control where 0% means no effect; nearly all actives have a fitted effect of over 50% in size
KB-3-1 cytotox: kills parental KB-3-1 adenocarcinoma cells; Potency, µM (highest dose often 46.1 µM), most hits filed as cytotoxic; 400,000 compounds, 1.4% hits; AID 1347075; KB-3-1 viability, CellTiter-Glo ATP luminescence, 72 h; also: potency is read from the fitted curve at half-maximal effect; % is scaled to controls: 0 for no effect and ±100 for the full control effect; nearly all actives have a fitted effect of over 60% in size
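72 h, 37 °C compound treatment of KB-3-1 parental cells; CellTiter-Glo added, 10 min, luminescence read. Data corrected against DMSO-only plates and normalized before curve fitting.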
An asterisk follows results filed as active; i = inactive; ? = inconclusive; nt = no result shown; ! = not confirmed by another sample; [ ] = remark or other dose. Unless noted, calls follow the shape of the dose curve; as a rule, active = well fitted curve in the direction sought with a large enough effect; inconclusive = small, poorly fitted or top-dose-only effect, or another doubt; inactive = no such curve, though single readings can be large; an effect the other way counts as inactive or inconclusive.

SMILES	KB-V1 MDR tox	SW480 rereplic	IL-1B inflam inh	MCF10A rereplic	KB-3-1 cytotox
Cn1c(-c2ccc(Br)o2)nc2ccccc21	?	4.7%	-2.3	-2.9%	25.9µM*!
CCOCCCNC(=O)c1cc2c(=O)n(C)c3ccccc3c2n1C	i	nt	nt	nt	i
Cc1ccc(-c2c[n+](Cc3ccc(Cl)c(Cl)c3)c3n2CCC3)cc1	i	60.4%	-79.0*	?	3.66µM*
CC(=O)c1ccc(NC(=O)c2cc(S(=O)(=O)N3CCOCC3)ccc2C)cc1	i	-2.5%	30.3	?	i
CC(NC(=O)COc1ccc(-c2nnco2)cc1)c1ccc(Cl)cc1Cl (stereo not drawn)	20.6µM*	nt	0.0	4.7%	?
CCOC(=O)CNC(=O)Cn1c(C)cc2ccccc2c1=O	i	-11.2%	-65.3*	0.8%	i
CC(C)N1CCc2c(sc(NC(=O)c3ccc(S(=O)(=O)N4CCCCC4C)cc3)c2C(N)=O)C1 (stereo not drawn)	i	20.6µM*	-15.5	?	i
CCOC(=O)c1c(NC(=O)CSc2nc3cc(Cl)ccc3c(=O)n2Cc2ccco2)sc(C(=O)N(C)C)c1C	i	8.6%	-58.5*	?	i
Cc1ccc(C(c2nnnn2CCc2ccccc2)N2CCC(C)CC2)cc1 (stereo not drawn)	18.4µM*	27.6%	-63.5*	?	?
CCn1c(Cc2ccc(OC)cc2)nnc1SCc1nc2ccccc2c(=O)[nH]1	i	-8.3%	12.5	-13.0%	i
O=C(c1ccc(-n2cncn2)c([N+](=O)[O-])c1)N1CCN(S(=O)(=O)c2ccccc2F)CC1	i	-3.9%	10.7	8.4%	i
Cc1ccc(S(=O)(=O)N(Cc2ccccc2)c2ccccc2C(=O)N2CCCCC2)cc1	?	18.4µM*	5.4	?	i
O=[N+]([O-])c1ccc(O)c(-c2cc(C(F)(F)F)nc(-c3ccccc3)n2)c1	?	14.8%	-61.7*	?	1.46µM*
COc1ccc(NCc2cc3ccccc3[nH]c2=O)cc1	i	-4.9%[9.22 µM]	41.8	19.8%	i
COc1ccccc1NC(=O)c1sc(NC(=O)c2ccco2)c(C#N)c1C	i	?	-6.7	16.4µM*	i
Cc1sc2nc(C3CC3)nc(N3CCN(C(=O)c4ccc(Cl)cc4)CC3)c2c1C	18.4µM*	6.8%	-6.5	?	?
CCOc1ccc2nc(SCCNS(=O)(=O)c3ccccc3)sc2c1	?	1.9%	-68.4*	9.8%	?
Nc1nnc(SCCCC(=O)c2ccc(F)cc2)s1	i	-1.2%	32.9	10.9%	i
CN(C(=O)COC(=O)c1ccc(-c2ccc(O)cc2)cc1)C1CCS(=O)(=O)C1 (stereo not drawn)	i	3.9%	1.0	8.6%	i
CCN(CC)CCOC(=O)c1ccc(NC(=O)CNC(=O)C2CCCCC2)cc1	i	-0.9%	15.6	8.1%	i
CN(C(=O)C=Cc1ccccc1)c1ccccc1	i	-1.0%	-8.7	9.3%	i
CC1CCC(C(C)C)C(OC(=O)C[n+]2cc(-c3ccc(Cl)cc3)n3c2CCC3)C1 (stereo not drawn)	i	-8.5%	-86.1*	?	i
O=C1NC[C@@H](CCCCN2C[C@H](Cc3ccccc3)N(CCC3CCCCC3)C(=O)C2=O)N(CCc2ccc(O)cc2)C1=O	i	nt	-59.0*	nt	?
CCCCN1C(=O)CCC(C(=O)O)C1c1ccc([N+](=O)[O-])cc1 (stereo not drawn)	?	-15.8%	0.0	0.4%	i
CCOc1cc(S(=O)(=O)NCc2ccc3c(c2)OCO3)c(C)cc1C	i	-9.6%	24.8	-6.2%	i
CC(C)CCOc1ccc(-c2c(=O)n(OCc3ccc([N+](=O)[O-])cc3)c3ccccc3[n+]2[O-])cc1	?	?	4.1	1.84µM*	i
Cc1nnc(SCc2cc(=O)[nH]c(=S)[nH]2)s1	i	3.4%	-5.2	0.9%	i
